# High-throughput results (PubChem BioAssay)
# Hits are enriched below; roughly 10% of the tested compounds scored in any of these assays.
# JMJD2A Tudor inh = JMJD2A Tudor domain (human) inhibition. O75164. AlphaScreen JMJD2A-Tudor / H3K4me3 peptide binding. Potency, µM (doses to about 114 µM), most hits filed as inhibitors. actives 4.4% (n = 390,000). AID 504339; note: nearly all actives have a fitted effect of over 50% in size
# BAZ2B block = inhibitors of human BAZ2B bromodomain | Q9UIF8 | AlphaScreen BAZ2B-H3K14Ac peptide displacement | Potency, µM (highest dose often 114 µM), most hits filed as inhibitors | actives 4.4% (n = 360,000) | AID 504333; note: nearly all actives have a fitted effect of over 60% in size
#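 AlphaScreen luminescence quantifies BAZ2B engagement of H3K14Ac peptide; the protein and biotinylated peptide are both at 50 nM final, buffer PBS pH 7.4 with 0.01% Tween-20, all steps at room temperature.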
# GLS inhibitor = inhibitors of human glutaminase (GLS) | O94925 | actives 0.21% (n = 410,000) | GLS enzymatic activity, qHTS titration | AID 624170 | Potency, µM (doses to about 45.5 µM), hits mostly inhibitors
#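 Compounds were pin-transferred onto hKGA, after which L-glutamine (1 mM solution) and a detection mix of glutamate oxidase, HRP and Amplex Red were added. Initial and 30 min RT fluorescence reads were collected.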
# G9a block = inhibitors of human histone lysine methyltransferase G9a | Potency, µM (highest dose often 102 µM), most hits filed as inhibitors | Q96KQ7 | G9a H3K9 monomethylation, AlphaScreen, 2 h | actives 8.8% (n = 350,000); note: nearly all actives have a fitted effect of over 75% in size
# Target sequence (Q96KQ7 913-1193 limits assumed): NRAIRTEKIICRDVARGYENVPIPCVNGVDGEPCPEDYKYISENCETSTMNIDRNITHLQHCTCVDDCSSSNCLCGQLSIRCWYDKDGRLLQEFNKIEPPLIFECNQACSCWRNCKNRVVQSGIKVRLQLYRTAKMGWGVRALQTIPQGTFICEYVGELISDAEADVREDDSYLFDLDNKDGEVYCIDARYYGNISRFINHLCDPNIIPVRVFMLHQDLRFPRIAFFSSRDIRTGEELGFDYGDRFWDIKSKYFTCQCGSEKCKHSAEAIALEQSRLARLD
#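 G9a (20 nM) was preincubated 15 min with compound, then reacted 2 h at room temperature with 500 nM biotin-H3K9 peptide and 20 µM SAM. Monomethyl-H3K9 detected by AlphaScreen using anti-H3K9me1 antibody.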
# HP1b chromo inh = blocks HP1-beta chromodomain binding to methylated histone tails; Potency, µM (doses to about 114 µM), hits mostly inhibitors; AlphaScreen HP1-beta / biotin-H3K9me3 peptide binding; actives 0.56% (n = 390,000); AID 540317; note: nearly all actives have a fitted effect of over 70% in size
# Target sequence (P83916 whole entry, looked up): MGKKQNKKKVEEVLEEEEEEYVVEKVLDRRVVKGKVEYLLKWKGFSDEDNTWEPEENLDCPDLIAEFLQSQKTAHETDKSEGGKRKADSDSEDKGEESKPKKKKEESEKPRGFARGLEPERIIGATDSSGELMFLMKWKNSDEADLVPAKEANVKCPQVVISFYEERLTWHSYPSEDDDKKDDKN
#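 Compound inhibition of the preformed complex between 50 nM HP1-beta and 50 nM biotinylated H3K9me3 peptide was read by AlphaScreen. Buffer was PBS pH 7.4 with 0.01% Tween-20. Incubations ran 30 min at room temperature, with 10 ug/mL donor/acceptor beads.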
# Numbers stand for hits; 0 = inactive; ? = inconclusive; - = no result shown; ! = not confirmed by another sample; [ ] = another dose, or the depositor's remark. Calls come from the whole dose curve; as a rule, active = well fitted curve in the direction sought with a large enough effect; inconclusive = small, poorly fitted or top-dose-only effect, or another doubt; inactive = no such curve, though single readings can be large; an effect the other way counts as inactive or inconclusive.
SMILES,JMJD2A Tudor inh,BAZ2B block,GLS inhibitor,G9a block,HP1b chromo inh
COc1ccc(-c2csc(N3N=C(C)C(C)C3=O)n2)cc1 (stereo unspecified),0,0,0,0,0
CCOC(=O)c1c(C)[nH]c(C)c1C(=O)CSc1nc2ccccc2c(=O)n1-c1ccc(Cl)cc1,0,0,0,0,0
COc1ccc(C2=CSC3=NNC4(CCCCC4)NN23)cc1,0,?,0,40µM,?
CCCNC(=O)c1ccc2c(c1)sc1nc(-c3ccc(C)cc3)cn12,0,0,0,0,0
CCc1ccc2c(CN3CCc4ccccc43)cc(=O)oc2c1,0,0,0,35µM,0
CCOC(=O)CSc1cc(C)c(C#N)c2nc3ccccc3n12,0,0,0,?,0
CCn1cc2nc(SCc3ccccc3)n(Cc3ccc(C)cc3)c(=O)c2n1,0,0,0,0,0
S=C(c1ccc(-c2cc(Cl)ccc2Cl)o1)N1CCCCC1,?,28.2µM,0,?,?
Cc1nc(Nc2ccc(Cl)cc2)c2nnn(Cc3ccccc3)c2n1,18µM,0,0,0,0
CCc1ccccc1NC(=O)CC(C)n1nc(C)cc1C (stereo unspecified),0,0,0,0,0
S=c1[nH]nc(-c2cccnc2)n1-c1ccc2c(c1)OCCO2,25µM,0,0,32µM,0
COc1cccc(CN2CCC(C(=O)N3CCN(c4ccccc4F)CC3)CC2)c1OC,3.5µM,?,0,10µM,?
Cc1nnc(SCCCN2C(=O)c3ccccc3C2=O)o1,0,0,0,?,0
O=[N+]([O-])c1ccc2nc(NS(=O)(=O)c3ccccc3[N+](=O)[O-])sc2c1,0,0,0,0,0
CC(C)(C)c1cc(-c2n[nH]c(=S)n2-c2ccccc2F)n[nH]1,10µM,0,?,?,0
CCCc1cc(C(=O)Nc2cc(Cl)ccc2O)no1,0,0,0,?,0
Cc1ccc(-n2nc3ccc(N)cc3n2)cc1Cl,0,?,0,44.7µM,0
CC(C)(C)c1ccc(S(=O)(=O)N2CCN(CCC#N)CC2)cc1,0,0,0,0,0
O=c1c2ccccc2nc(-c2ccccc2)n1Cc1ccccc1,0,0,0,0,0
O=c1c(C=Nc2cccc(C(F)(F)F)c2)c[nH]n1-c1cccc(Cl)n1,40µM,?,0,50µM,0
Cn1c(/N=C/c2cccs2)nc2ccccc21,0,0,0,0[12.7 µM],0
O=C(c1ccc(N2CCOCC2)cc1)N1CCCC(Nc2ccccc2)C1 (stereo unspecified),?,0,?,0,0
COc1ccc(NC(=O)CN(C)C(=O)c2ccc(N3CCOCC3)c([N+](=O)[O-])c2)cc1,0,0,0,0,0
COC(=O)c1ccc(C(=O)N2CCCC(Nc3ccc(C(C)C)cc3)C2)cc1 (stereo unspecified),?,?,0,79µM,0
Cc1cc(OCCn2ccnc2)ccc1C(C)C,3.2µM,45µM,0,14µM,50µM
SMILES,JMJD2A Tudor inh,BAZ2B block,GLS inhibitor,G9a block,HP1b chromo inh
CC(=O)/C(C[N+]1(C)CCCCC1)=N\O,35µM,?,0,?,0
CC(C)(C)OC(=O)NCc1n[nH]c(=S)n1C1CC1,28.2µM,0,0,?,0
CCOc1ccc(Oc2nc(NCC(C)C)nc(N3CCOCC3)n2)nn1,0,0,0,0,0
C=CCn1c(SCCC(=O)O)nnc1-c1cccs1,0,0,0,?,0
C/C(=N/NC(=O)c1ccc(Br)o1)c1cccc(NC(=O)c2ccc(C)o2)c1,50µM,0,?,0,0
CCCCCSc1nc2c(cnn2-c2ccc(F)cc2)c(=O)[nH]1,22µM,0,0,0,0
COc1ccc(N2CCN(C(=O)c3cc(=O)c4cc(C)c(C)cc4o3)CC2)cc1,56µM,0,0,0,0
CCc1ccc(OCc2nc(-c3ccc(OC)cc3)no2)c(Br)c1,0,0,0,0,0
COc1cccc2[nH]c3c(N4CCN(Cc5ccc6c(c5)OCO6)CC4)ncnc3c12,-,35.5µM,-,44.7µM,-
COc1cnn(Cc2ccccc2)c(=O)c1SCc1ccccc1,0,0,0,0,0
Fc1ccc(-c2n[nH]c(=S)n2-c2ccc3c(c2)OCCO3)cc1,2.8µM,0,0,-,?
CN(C)CCCN(C(=O)c1ccc(S(=O)(=O)N(C)C)cc1)c1nc2cc3c(cc2s1)OCO3,0,?,0,50µM,0
COc1ccc(/C=N/Nc2nnc(C)n2N)cc1OC,0,0,?,0,0
O=c1nccc(N/N=C/c2ccccc2)[nH]1,0,0,0,0,0
Cc1[nH]c2ccc(C(=O)O)cc2c1C,0,?,0,0,0
O=C1CCSC2=C1SCc1sccc12,-,-,0,-,-
O=C(CNc1cccc(S(=O)(=O)N2CCOCC2)c1)N1CCc2ccccc21,0,0,0,39.8µM,0
C=CCn1c(NC(=O)CC)c(C(=O)OCC)sc1=S,0,?,0,45µM,0
CSc1ccccc1OCc1cc(C(=O)N(C)CCn2nc(C)cc2C)no1,13µM,?,?,0[0.501 µM],0
